Screens from PubChem.
Rows were chosen to be rich in hits. Some 3.6% of all compounds tested hit in one or more screens of this group.
PMP22 txn: modulators of PMP22 gene transcription in S16 Schwann cells; 2% of 43,000 active; S16 Pmp22-F2sN Schwann cells, FLuc/NLuc coincidence luminescence, 24 h; Potency, µM (series often up to 57.5 µM), inactives show at the highest dose activity change, negative = inhibition, hits mostly inhibitors; active = clear falling dose curves in both reporters; inconclusive = both reporters move, but less clearly or upward; inactive = either reporter flat; the % is the NLuc reporter signal; note: % is set by controls: 0 for no effect and ±100 for the full control effect
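Rat S16 Pmp22-F2sN cells, 500-1,000/well in phenol red-free DMEM + 10% FBS, compound-treated 24 h (37C, 5% CO2). Luminescence: FLuc read, Stop&Glo added, NLuc read.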
OvCa metastasis: ovarian cancer metastasis inhibition, 3D TME model. 0.1% of 46,000 active. SKOV3ip1-GFP adhesion/invasion on 3D omental model, fluorescence. Potency, µM (titrated, usually from 45.8 µM), without a hit: at the top dose activity change, negative = inhibition, usual class: inhibitors;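 note: plate controls were DMSO wells for no effect and tomatine positive control wells for full effect; nearly all actives have a fitted effect of over 65% in size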
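Primary human omental fibroblast/mesothelial 3D culture pre-formed 48 h. SKOV3ip1-GFP cells added with compounds (0.36-46 umol/L), incubated 2 h RT/16 h 37 C, fixed; GFP cells quantified at 488/509 nm.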
HTT-AS act: activates huntingtin-antisense promoter activity; AID 1508624; Potency, µM (top dose mostly 57.5 µM), inactives show at the top dose activity change, positive = activation, hits mostly activators; HEK293 HTT-AS promoter firefly luciferase reporter, 24 h; response scale: percent change from vehicle, -100% = no light; 0.24% of 48,000 active; note: nearly all actives have a fitted effect of over 55% in size
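Firefly luciferase readout (Dual-Glo, 10 min RT) after 24 h, 37 °C compound exposure (final up to 57.5 uM) of HEK293 reporter cells cultured 24 h beforehand; PTC124 at 50 uM final as control inhibitor; activity scaled vehicle 0%, zero RLU -100%.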
mTORC1 inh: reduces mTORC1 signaling in Tsc2 and p53 null MEF cells. Tsc2-/- p53-/- MEF, phospho-rpS6 immunofluorescence/PI, 24 h. Potency, µM (doses to about 38.3 µM), for the others: at the highest dose activity change, negative = inhibition, usual class: inhibitors. 0.78% of 44,000 active;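 note: plate controls were DMSO for no effect and rapamycin for full effect; nearly all actives have a fitted effect of over 50% in size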
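Cell-based qHTS: Tsc2-/- p53-/- MEF, 24 h cpd, 37 °C; fix/perm, anti-phospho-S6 Alexa-488 + PI; Acumen 488 nm scan; pS6/PI ratio, % positive cells; rapamycin 7.5 nM = inhibition ref; PI count = viability.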
HTT promoter inh: inhibits huntingtin promoter activity; HEK293 HTT promoter firefly luciferase reporter, 24 h; Potency, µM (highest dose often 57.5 µM), for the others: at the top dose activity change, negative = inhibition, actives largely listed as inhibitors; 0.93% of 48,000 active; note: nearly all actives have a fitted effect of over 50% in size
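Luminescence was read after Dual-Glo reagent and a 10 min room-temperature incubation. Values were normalized to vehicle (0% activity) and zero RLU (-100% activity). Reporter HEK293 cells had been exposed to compounds (up to 57.5 uM final) for 24 h.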
S16 F2sN tox: cytotoxicity in S16 Pmp22-F2sN Schwann cells | 0.48% of 43,000 active | AID 1508642 | S16 Pmp22-F2sN Schwann cells viability, CellTiter-Glo, 24 h | Potency, µM (titrated, usually from 57.5 µM), inactives show at the top dose activity change, negative = cytotoxicity, hits mostly cytotoxic; note: % is set by controls: 0 for no effect and ±100 for the full control effect; nearly all actives have a fitted effect of over 65% in size
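Used to flag compounds lowering reporter output through toxicity, this quantitative HTS measures ATP-based CellTiter-Glo luminescence in S16 Pmp22-F2sN Schwann cells after 24 h compound exposure at 37C.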
* hit, by the source's call; i = inactive; ? = inconclusive; · = no result shown; [ ] = another dose, or the depositor's remark. Unless noted, calls come from the whole dose curve; as a rule, active = well fitted curve in the direction sought with a large enough effect; inconclusive = small, poorly fitted or top-dose-only effect, or another doubt; inactive = no such curve, though single readings can be large; an effect the other way counts as inactive or inconclusive. Potency is the fitted concentration of half-maximal effect.

SMILES | PMP22 txn | OvCa metastasis | HTT-AS act | mTORC1 inh | HTT promoter inh | S16 F2sN tox
O=C(Nc1ccc(Br)cc1)c1ccc(F)c(S(=O)(=O)N2CCCc3ccccc32)c1 | ? | -1% | -45% | -12% | 2.2µM* | -6%
CCOC(=O)c1cc(-c2ccccc2)n(CCC(=O)Nc2cc(C)cc(C)c2)c1C | -29% | -1% | -32% | 2% | ? | -9%
COc1ccc(-c2noc(N3CCC(C(=O)N4CCN(c5ccccc5F)CC4)CC3)n2)cc1 | ? | 5% | -48% | -9% | ? | ?
COc1cc(NC(=O)Cn2nc(C(F)(F)F)c3c2CCCC3)cc(OC)c1OC | ? | i | -34% | -24% | 22µM* | 7%
O=C(O)C1(Cc2cccc(Nc3nccs3)n2)CCC(Oc2cccc(Cl)c2F)CC1 (centres undefined) | · | 16% | -13% | · | -8% | ·
Cc1ccc(S(=O)(=O)C(CNS(=O)(=O)c2ccc(F)c(C)c2)c2cccs2)cc1 (centres undefined) | ? | 14% | -31% | -4% | ? | 25µM*
COc1cccc(NC(=O)C(=O)NCC(c2ccc3c(c2)OCO3)N2CCOCC2)c1 (centres undefined) | ? | -9% | 4.5µM* | 0% | 93% | -24%
COc1cc(-c2noc(-c3ccc(NCc4cccnc4)c([N+](=O)[O-])c3)n2)cc(OC)c1OC | 7.1µM* | i | -8% | 0% | 8% | -8%
Cc1ccc2c(c1)c1c(c(=O)n(-c3cccc(Cl)c3)c(=O)n1CC(=O)NCCC1=CCCCC1)n2C | 0% | 4% | -11% | 4% | -6% | 12%
Cc1cc(C)c(NC(=O)C2CCN(c3nc4ccccc4n4cccc34)CC2)c(C)c1 | -18% | -4% | -6% | 15µM* | -8% | 10%
COc1cccc(Cn2c(NCc3ccc(C)cc3)nc3c2c(=O)n(C)c(=O)n3C)c1 | -24% | 2% | 14%[11.5 µM] | -7% | 9%[11.5 µM] | -6%
Cc1ccc(NC(=O)c2c(NC(=O)C(F)(F)F)sc3c2CCCCC3)cc1 | 10µM* | i | -94% | 11% | 1.4µM* | ?
Cc1ccc(OCC(=O)Nc2ccc3nc(SCc4ccccc4)sc3c2)cc1 | -40% | 1% | -3% | -2% | -6% | 0%
CC1(C)Cc2c(-c3ccccc3)c(-c3ccc(Cl)cc3)c(CC(=O)O)n2C1 | · | -1% | -31% | · | -22% | ·
CCc1ccc(NC(=O)C(CC)n2c(=O)c(-c3ccccc3NC(C)=O)nc3ccccc32)cc1 (centres undefined) | ? | ? | -35% | -10% | 14µM* | 1%
Cc1ccccc1C(=O)Nc1sc2c(c1C(=O)O)CCC(C(C)(C)C)C2 (centres undefined) | 11% | -6% | -37% | 0% | 2.8µM* | -4%
NC1(Cc2ccc(Cl)cc2)CCN(c2ncnc3[nH]ccc23)CC1 | · | 8% | -36% | · | ? | ·
CCNC(=O)c1noc(-c2cc(C(C)C)c(O)cc2O)c1-c1ccc(CN2CCOCC2)cc1 | · | 35% | -64% | · | ? | ·
Cc1cc(F)ccc1NC(=O)C1CCCN(c2nnc(-n3c(C)ccc3C)s2)C1 (centres undefined) | ? | 2% | -13% | -7% | -29% | 1%
Cc1ccccc1-c1nnc(C2CCN(S(=O)(=O)c3ccc(Cl)cc3)CC2)o1 | ? | -21% | -54% | 0% | 16µM* | ?
OCCn1cc(-c2cnc3nnn(Cc4ccc5ncccc5c4)c3n2)cn1 | · | -22% | 5% | · | 0% | ·
Cc1nn(C(C)C(=O)NC2CCCCC2)c(=O)c2c1sc1ccccc12 (centres undefined) | 40% | 7% | -5% | 1µM* | -6% | 7%
Cc1nn(-c2ccccc2)c2c1N(CCCC(=O)NCc1ccc(OC(C)C)cc1)C(=O)CS2 | ? | ? | -43% | 0% | 14µM* | 10µM*
